Results: PubChem BioAssay (NCI)
About 83,000 compounds went through this panel and 20% of them were active in at least one assay; those are over-represented in the sample as a whole.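 The test compound was applied at a single concentration to cells in 96-well plates for 48 hours, and percent growth was recorded.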 Active and inactive are the calls of the source. Rule for the calls: active = growth percent below 10; inactive = the rest.

How the values were obtained:
Assay in all cases: NCI-60 one-dose screen, 48 h (100 = growth as untreated, 0 = no growth, -100 = all killed)
Conditions in all cases: 10 µM unless noted
SR leukemia = system: SR leukemia
RPMI-8226 leukemia = system: RPMI-8226 leukemia
OVCAR-8 ovarian = system: OVCAR-8 ovarian
OVCAR-5 ovarian = system: OVCAR-5 ovarian
OVCAR-4 ovarian = system: OVCAR-4 ovarian
SK-OV-3 ovarian = system: SK-OV-3 ovarian
IGROV1 ovarian = system: IGROV1 ovarian
OVCAR-3 ovarian = system: OVCAR-3 ovarian
HS 578T breast = system: HS 578T breast
NCI/ADR-RES ovarian = system: NCI/ADR-RES ovarian
T-47D breast = system: T-47D breast
BT-549 breast = system: BT-549 breast
MDA-MB-435 melanoma = system: MDA-MB-435 melanoma
SW-620 colon = system: SW-620 colon
MCF7 breast = system: MCF7 breast
HCT-116 colon = system: HCT-116 colon
KM12 colon = system: KM12 colon
HCC-2998 colon = system: HCC-2998 colon

Measured: growth

C1=C(N2CCCC2)CCC1
inactive: SR leukemia 112% | RPMI-8226 leukemia 95.4% | OVCAR-8 ovarian 104% | OVCAR-5 ovarian 86.2% | OVCAR-4 ovarian 98.8% | SK-OV-3 ovarian 131% | IGROV1 ovarian 108% | OVCAR-3 ovarian 106% | HS 578T breast 102% | NCI/ADR-RES ovarian 104% | T-47D breast 104% | BT-549 breast 113% | MDA-MB-435 melanoma 95.1% | SW-620 colon 101% | MCF7 breast 91% | HCT-116 colon 102% | KM12 colon 109%

COc1cc(NC(C)CCCNC(C)C)c2ncccc2c1OC (stereo not drawn)
inactive: SR leukemia 110% | RPMI-8226 leukemia 87.7% | OVCAR-8 ovarian 91.3% | OVCAR-5 ovarian 91.4% | OVCAR-4 ovarian 76.1% | SK-OV-3 ovarian 96.3% | IGROV1 ovarian 75.9% | OVCAR-3 ovarian 70% | HS 578T breast 91.9% | NCI/ADR-RES ovarian 85.4% | T-47D breast 31.6% | BT-549 breast 94.4% | MDA-MB-435 melanoma 108% | SW-620 colon 92.6% | MCF7 breast 93.5% | HCT-116 colon 92% | KM12 colon 106%

O=C1CNC(c2ccccc2)C(c2ccccc2)N1 (stereo not drawn)
inactive: SR leukemia 106% | RPMI-8226 leukemia 75.2% | OVCAR-8 ovarian 98% | OVCAR-5 ovarian 86.5% | OVCAR-4 ovarian 89% | SK-OV-3 ovarian 107% | IGROV1 ovarian 93% | OVCAR-3 ovarian 107% | HS 578T breast 86.1% | NCI/ADR-RES ovarian 81% | T-47D breast 104% | BT-549 breast 82.8% | MDA-MB-435 melanoma 105% | SW-620 colon 98.5% | MCF7 breast 91.8% | HCT-116 colon 93% | KM12 colon 100%

COc1cc(-c2cc(-c3cccs3)c(C#N)c(N3CCOCC3)n2)cc(OC)c1OC
inactive: RPMI-8226 leukemia 44.2% | OVCAR-8 ovarian 74.3% | OVCAR-5 ovarian 96.4% | OVCAR-4 ovarian 85.8% | SK-OV-3 ovarian 141% | IGROV1 ovarian 73.5% | OVCAR-3 ovarian 149% | HS 578T breast 90.6% | NCI/ADR-RES ovarian 58.2% | T-47D breast 89% | BT-549 breast 75.8% | MDA-MB-435 melanoma 92.8% | MCF7 breast 61.9% | HCT-116 colon 51.7% | HCC-2998 colon 86.4% | KM12 colon 105%
active: SR leukemia -1.19%
